Eight molecules from PubChem BioAssay (Tox21) can be followed below.

The nature of test [1]: Nuclear factor erythroid 2-related factor 2/antioxidant responsive element (Nrf2/ARE) small molecule agonists: qHTS cell viability counter screen in human keratinocytes (AID 1919968; active = well fitted curve in the direction sought with a large enough effect in the repeat runs; an effect the other way counts as inactive or inconclusive; also: nearly all actives have a fitted effect of over 55% in size). The method, boiled down: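 After a 5 h attachment period, ARE-reporter keratinocytes were dosed with compounds in DMSO and then cultured 23 h at 37 C. Cell viability came from CellTiter-Fluor signal read after a further 1 h.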

The nature of test [2]: Nuclear factor erythroid 2-related factor 2/antioxidant responsive element (Nrf2/ARE) small molecule agonists: luciferase reporter gene qHTS assay in human keratinocytes (AID 1919969). Also: nearly all actives have a fitted effect of over 35% in size. Also: potency is read from the fitted curve at half-maximal effect.
The target in test [3] is Gonadotropin-releasing hormone receptor (Homo sapiens) (UniProt P30968). As to the kind of experiment: Human gonadotropin-releasing hormone receptor (GnRHR) small molecule agonists, calcium flux assay in GnRHR-HEK293 cells (AID 1920063). Also: nearly all actives have a fitted effect of over 35% in size. The method, boiled down: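 We seeded human GnRHR-expressing HEK293 cells for 18 hours, loaded them with calcium dye for an hour at 37 C, added test compounds, and recorded fluorescence intensity kinetically for three minutes.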

Test [4] addresses KiSS-1 receptor (Homo sapiens) (UniProt Q969F8). As to the kind of experiment: Human kisspeptin (KISS1R) small molecule agonists, calcium flux assay in KISS1R-HEK293 cells (AID 1920064; active = well fitted curve in the direction sought with a large enough effect in the repeat runs; an effect the other way counts as inactive or inconclusive). A digest of the protocol: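 Kinetic calcium assay, 1 s sampling over 3 min at Ex/Em 480/540, in HEK293 cells engineered with human KISS1R; compounds delivered in DMSO after 1 h dye loading.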
Test [5] in a line: G protein-coupled receptor (GPCR) small molecule agonists, calcium flux assay: HEK293 wild type cell line counter screen (AID 1920065). The method, boiled down: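 Calcium-sensitive dye, loaded 1 h at 37 C into cells cultured 18 h, reports compound-evoked calcium release as fluorescence (Ex/Em 480/540), measured over 3 min. Agonist mode; 15-point titrations, triplicate.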
A short description of test [6]: p53 small molecule agonists, cell-based qHTS assay with human liver microsomes (AID 1963577).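 Also: p53 response element beta-lactamase reporter cells with liver microsomes plus NADPH.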 A digest of the protocol: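 With metabolic activation: human liver microsomes (0.5 mg/mL final) plus NADPH (0.5 mg/mL final) added alongside compounds to p53RE-bla cells; 16 h 37 C exposure; beta-lactamase read by LiveBLAzer fluorescence.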
Test [7] in a line: p53 small molecule agonists, cell-based qHTS assay with rat liver microsomes (AID 1963578). The method, boiled down: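 Metabolic activation by rat liver microsomes and NADPH, each 0.5 mg/mL final, added right after compounds to p53RE-bla reporter cells (4,000/well, plated 5 h earlier). 16 h at 37 C, then LiveBLAzer substrate for 2 h at room temperature in the dark; fluorescence read-out.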

A short description of test [8]: p53 small molecule agonists, cell-based qHTS assay with human liver microsomes: qHTS cell viability counter screen (AID 1963579). Also: nearly all actives have a fitted effect of over 45% in size. A digest of the protocol:
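Metabolic activation used human liver microsomes and NADPH, both 0.5 mg/mL final, over 16 hours at 37 C on p53RE-bla cells (4,000/well). Cytotoxicity measured by CellTiter-Glo luminescence, 30 min at room temperature.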

A short description of test [9]: p53 small molecule agonists, cell-based qHTS assay with rat liver microsomes: qHTS cell viability counter screen (AID 1963580). Also: nearly all actives have a fitted effect of over 45% in size. A digest of the protocol:
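In HCT-116 cells carrying a p53 response element-bla reporter, compounds were metabolically activated in situ by rat liver microsomes with NADPH over 16 h. Cell ATP content then served as the cytotoxicity measure.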

The nature of test [10]: p53 small molecule agonists, cell-based qHTS assay: qHTS cell viability counter screen (AID 1963581). Also: nearly all actives have a fitted effect of over 45% in size. The method, boiled down:
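Following 5 h attachment, HCT-116 p53RE-bla cells took up compound for 16 h at 37 C; the reporter was read with B/G FRET substrate (2 h RT), and viability then via CellTiter-Glo ATP luminescence.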

Test [11] can be described thus: p53 small molecule agonists, cell-based qHTS assay (AID 1963582; active = well fitted activation curve with a large enough effect in the signal ratio in the repeat runs, not every such curve was filed as active; the % refers to the signal ratio). The method, boiled down: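 In this cell-based concentration-response screen, a p53 response element drives beta-lactamase; cells received DMSO-borne compounds after 5 h culture and were incubated a further 16 h before FRET substrate development.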
Test [12] has as its target 5-hydroxytryptamine receptor 2A (Homo sapiens) (UniProt P28223). As to the kind of experiment: 5-hydroxytryptamine receptor 2A (HTR2A) small molecule antagonists, cell-based qHTS assay (AID 1963586). Also: nearly all actives have a fitted effect of over 45% in size. A digest of the protocol:
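Antagonist-mode intracellular calcium assay: DOI (4 nM) added after 5 min compound pre-incubation at room temperature to dye-loaded HTR2A-CHO cells. Fluorescence followed for 3 min, sampled every second.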

The target is the same in test [13]. Put plainly: 5-hydroxytryptamine receptor 2A (HTR2A) small molecule agonists, cell-based qHTS assay (AID 1963587). Also: nearly all actives have a fitted effect of over 30% in size. A digest of the protocol: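 HTR2A-CHO cells, plated 18 h at 37 C/5% CO2, dye-loaded 1 h at 37 C; compounds in DMSO added by pin tool (agonist mode). Intracellular calcium flux read as kinetic fluorescence on FDSS over 2 min at 1 s intervals.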
Test [14] deals with Muscarinic acetylcholine receptor M1 (Homo sapiens) (UniProt P11229). Put plainly: Cholinergic receptor muscarinic 1 (CHRM1) small molecule agonists, cell-based qHTS assay (AID 1963589). Also: nearly all actives have a fitted effect of over 35% in size. The method, boiled down:
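Measures agonist-induced intracellular calcium rise. Stable human CHRM1 CHO line, 1 h dye load at 37 C, compounds from DMSO, kinetic fluorescence read.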

The nature of test [15]: cAMP Responsive Elements (CRE) small molecule agonists, cell-based qHTS assay (AID 1963590). The method, boiled down: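 A CRE-responsive beta-lactamase reporter in HEK 293T cells was used. Treatment ran 3 h at 37 C; detection used LiveBLAzer B/G FRET substrate for 2 h at room temperature.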
In test [16] the target is Beta-2 adrenergic receptor (Homo sapiens) (UniProt P07550). Put plainly: Adrenergic beta2 receptor (ADRB2) small molecule antagonists, cell-based qHTS assay (AID 1963592). Also: series mostly up to about 92 µM; nearly all actives have a fitted effect of over 50% in size. The method, boiled down:
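Cells (CHO, stable ADRB2 overexpression) incubated 18-20hr at 37C; compounds added from DMSO; agonist mix (1nM isoproterenol, 100uM IBMX, 25uM Ro-20-1724) added; 0.5hr RT; d2-cAMP and anti-cAMP-cryptate added; 1hr RT; 665/615 nm read.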

The target in test [17] is D(2) dopamine receptor (Homo sapiens) (UniProt P14416). As to the kind of experiment: Dopamine D2 receptor (DRD2) small molecule agonists, cell-based qHTS assay (AID 1963594). Also: nearly all actives have a fitted effect of over 35% in size. The method, boiled down: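 HEK293 cells stably expressing DRD2 were cultured 24 h at 37 C, then given Ro20-1724 (0.1 mM final) and compounds for 10 min at room temperature. NKH477 (200nM) was then added for 30 min. cAMP was read by HTRF.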

For test [18] the target is unchanged. As to the kind of experiment: Dopamine D2 receptor (DRD2) small molecule antagonists, cell-based qHTS assay (AID 1963595; active = well fitted inhibition curve with a large enough effect in the signal ratio in the repeat runs, with a control signal flat; the % refers to the signal ratio). The method, boiled down: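 HEK293 cells stably expressing DRD2 were preincubated with 0.1 mM Ro20-1724, then with compound for 10 min at room temperature. Cells were stimulated with 200 nM NKH477 plus 12 nM quinpirole for 30 min, and cAMP was read by HTRF.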

Test [19] in a line: cAMP Responsive Elements (CRE) small molecule antagonists, cell-based qHTS assay (AID 1963591; active = well fitted inhibition curve with a large enough effect in the signal ratio in the repeat runs, not every such curve was filed as active; the % refers to the signal ratio). The method, boiled down:
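HEK293T cells carrying a CRE-driven beta-lactamase reporter receive compound and NKH477 (0.25 uM final) for 3 h. Fluorescence from LiveBLAzer B/G FRET substrate is read after 2 h at room temperature.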

Test [20] concerns the target Muscarinic acetylcholine receptor M1 (Homo sapiens) (UniProt P11229). Put plainly: Cholinergic receptor muscarinic 1 (CHRM1) small molecule antagonists, cell-based qHTS assay (AID 1963588). Also: nearly all actives have a fitted effect of over 40% in size. The method, boiled down: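 CHRM1-CHO calcium-flux assay, antagonist mode. Cells were seeded 18 h, dye-loaded 1 h at 37 C and given compound for 5 min at RT, then acetylcholine was added at 50nM. FDSS fluorescence was read 3 min; 15 concentrations, three runs.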

Values without a mark were called inactive. Records with an inconclusive call do not appear. Calls of active or inactive are those of the source. Unless noted, calls follow the shape of the full dose curve.

Chain of Gonadotropin-releasing hormone receptor (Homo sapiens) (P30968 whole entry, looked up): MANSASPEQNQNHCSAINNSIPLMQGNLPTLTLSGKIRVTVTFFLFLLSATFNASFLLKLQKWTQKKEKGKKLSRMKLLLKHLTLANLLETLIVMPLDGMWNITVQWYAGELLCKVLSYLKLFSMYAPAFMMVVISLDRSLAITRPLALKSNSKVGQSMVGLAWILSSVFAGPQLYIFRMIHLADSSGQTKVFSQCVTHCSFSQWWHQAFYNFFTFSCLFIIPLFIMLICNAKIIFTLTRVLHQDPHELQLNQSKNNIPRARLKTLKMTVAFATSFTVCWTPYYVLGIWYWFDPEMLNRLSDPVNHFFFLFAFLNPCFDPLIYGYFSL
Chain of D(2) dopamine receptor (Homo sapiens) (P14416 whole entry, looked up): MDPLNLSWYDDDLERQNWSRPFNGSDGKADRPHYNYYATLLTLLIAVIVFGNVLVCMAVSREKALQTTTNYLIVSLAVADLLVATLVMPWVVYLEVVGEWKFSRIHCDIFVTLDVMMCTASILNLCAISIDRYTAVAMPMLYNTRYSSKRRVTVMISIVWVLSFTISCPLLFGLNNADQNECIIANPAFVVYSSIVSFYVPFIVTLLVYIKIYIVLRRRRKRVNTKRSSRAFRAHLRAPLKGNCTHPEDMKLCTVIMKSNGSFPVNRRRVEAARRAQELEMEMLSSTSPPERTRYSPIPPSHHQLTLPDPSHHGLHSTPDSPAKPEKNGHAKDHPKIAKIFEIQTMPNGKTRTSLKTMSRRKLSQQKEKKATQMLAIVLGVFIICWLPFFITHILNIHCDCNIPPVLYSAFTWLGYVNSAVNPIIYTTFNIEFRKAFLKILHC
Chain of 5-hydroxytryptamine receptor 2A (Homo sapiens) (P28223 whole entry, looked up): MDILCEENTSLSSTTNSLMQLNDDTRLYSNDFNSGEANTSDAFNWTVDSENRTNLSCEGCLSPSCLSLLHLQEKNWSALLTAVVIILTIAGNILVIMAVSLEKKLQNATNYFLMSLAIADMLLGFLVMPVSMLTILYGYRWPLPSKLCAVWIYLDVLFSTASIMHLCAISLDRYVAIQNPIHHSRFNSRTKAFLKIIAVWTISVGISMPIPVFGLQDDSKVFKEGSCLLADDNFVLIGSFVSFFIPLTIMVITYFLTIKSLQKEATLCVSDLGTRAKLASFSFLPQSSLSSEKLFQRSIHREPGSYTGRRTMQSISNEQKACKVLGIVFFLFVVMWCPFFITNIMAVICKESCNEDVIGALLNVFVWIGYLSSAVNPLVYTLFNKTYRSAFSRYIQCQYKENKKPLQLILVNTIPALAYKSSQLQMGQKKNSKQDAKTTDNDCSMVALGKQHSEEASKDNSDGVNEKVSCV
Chain of Beta-2 adrenergic receptor (Homo sapiens) (P07550 whole entry, looked up): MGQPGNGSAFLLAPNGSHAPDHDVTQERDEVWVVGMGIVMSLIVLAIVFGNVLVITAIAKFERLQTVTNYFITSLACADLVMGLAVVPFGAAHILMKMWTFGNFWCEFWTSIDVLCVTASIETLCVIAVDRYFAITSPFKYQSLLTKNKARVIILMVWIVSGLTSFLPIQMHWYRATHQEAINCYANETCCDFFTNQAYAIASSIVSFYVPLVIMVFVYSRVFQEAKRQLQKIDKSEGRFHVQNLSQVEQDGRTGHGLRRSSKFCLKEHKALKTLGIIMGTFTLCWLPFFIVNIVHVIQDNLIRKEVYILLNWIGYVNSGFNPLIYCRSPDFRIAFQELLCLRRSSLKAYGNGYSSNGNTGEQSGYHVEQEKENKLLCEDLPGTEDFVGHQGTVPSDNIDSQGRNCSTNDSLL
Chain of KiSS-1 receptor (Homo sapiens) (Q969F8 whole entry, looked up): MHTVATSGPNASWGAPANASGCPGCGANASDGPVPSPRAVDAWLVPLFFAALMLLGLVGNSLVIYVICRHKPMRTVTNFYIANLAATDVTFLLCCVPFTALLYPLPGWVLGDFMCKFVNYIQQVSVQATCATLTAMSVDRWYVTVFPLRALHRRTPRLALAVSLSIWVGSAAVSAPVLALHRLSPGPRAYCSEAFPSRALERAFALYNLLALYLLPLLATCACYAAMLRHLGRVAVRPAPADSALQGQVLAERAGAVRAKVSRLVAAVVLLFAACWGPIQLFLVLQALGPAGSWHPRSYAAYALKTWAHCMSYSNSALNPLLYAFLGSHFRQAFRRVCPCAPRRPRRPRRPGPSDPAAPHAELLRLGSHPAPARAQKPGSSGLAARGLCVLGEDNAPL
Chain of Muscarinic acetylcholine receptor M1 (Homo sapiens) (P11229 whole entry, looked up): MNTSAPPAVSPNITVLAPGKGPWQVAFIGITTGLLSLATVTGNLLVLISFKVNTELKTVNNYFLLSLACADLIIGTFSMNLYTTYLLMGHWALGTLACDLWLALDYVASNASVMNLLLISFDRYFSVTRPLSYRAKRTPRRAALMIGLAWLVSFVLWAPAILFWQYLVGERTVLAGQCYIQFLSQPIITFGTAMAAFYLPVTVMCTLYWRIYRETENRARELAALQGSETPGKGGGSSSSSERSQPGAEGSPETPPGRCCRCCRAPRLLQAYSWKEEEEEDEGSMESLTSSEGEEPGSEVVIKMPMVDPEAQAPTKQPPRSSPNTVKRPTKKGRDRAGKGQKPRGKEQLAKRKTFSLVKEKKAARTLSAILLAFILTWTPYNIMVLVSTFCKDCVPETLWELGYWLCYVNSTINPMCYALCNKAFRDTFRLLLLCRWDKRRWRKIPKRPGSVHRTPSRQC

As for `CC(=O)OC[C@H]1O[C@@H](OC(C)=O)[C@H](OC(C)=O)[C@@H]1OC(C)=O`, the Potency result in test [1], in [2], in [3], in [4], in test [5] and in test [6] was “inactive” in each case. In addition, the Potency result in test [7], in [8], in [9], in test [10], in test [11] and in test [12] was “inactive” throughout. The Potency entry in test [13], in test [14], in test [15], in test [16], in [17] and in [18] was “inactive” each time.
Take `C=CC(=O)OCCOC(=O)C=C`: the Potency result in test [1], in test [3], in test [4], in test [5], in test [6] and in test [7] was “inactive” in each case. For the same molecule, the Potency result in test [8], in test [9], in [10], in test [11], in [12] and in test [13] was “inactive” throughout. Also, the Potency entry in test [14], in test [19], in test [16], in test [17] and in test [18] was “inactive” in each case. Besides, the Potency in test [2] is 68.6 µM (active).
In the case of `COc1ccc2cc(C=O)ccc2c1`, the Potency entry in [1], in [2], in test [3], in [4], in [5] and in test [6] was “inactive” each time. In addition, the Potency result in test [7], in test [8], in test [9], in test [10], in test [11] and in [12] was “inactive” in each case. The Potency result in test [13], in [20], in test [19], in test [16] and in test [18] was “inactive” in each case.
`O=C(Cn1ccnc1[N+](=O)[O-])NCc1ccccc1`: the Potency result in test [1], in [2], in test [3], in test [4], in test [5] and in test [6] was “inactive” throughout. Further, the Potency entry in test [7], in test [8], in [9], in test [10], in [11] and in test [12] was “inactive” in each case. Also, the Potency result in test [13], in test [14], in test [15], in [19], in test [16] and in test [17] was “inactive” in each case. Also, in test [18], the Potency result is “inactive”.
As to `O=C(O)CNC(=O)c1ccc(CO)o1`, the Potency result in test [1], in test [2], in test [3], in test [4], in test [5] and in test [6] was “inactive” throughout. Besides, the Potency entry in test [7], in test [8], in test [9], in [10], in [11] and in test [12] was “inactive” each time. Further, the Potency result in test [13], in [14], in test [15], in [19], in [16] and in [17] was “inactive” in each case. Besides, in test [18], the Potency result was “inactive”.
Regarding `c1ccc(CCc2ccccc2)cc1`, the Potency entry in test [1], in test [2], in [3], in [4], in test [5] and in test [6] was “inactive” in each case. In addition, the Potency result in [7], in test [8], in test [9], in test [10], in test [11] and in test [12] was “inactive” each time. The Potency entry in test [13], in test [20], in [15], in [19], in test [17] and in test [18] was “inactive” each time.
`O=C(O)/C=C/c1ccc(Cn2ccnc2)cc1`: the Potency result in test [1], in test [2], in [3], in [4], in test [5] and in test [6] was “inactive” throughout. The Potency result in test [7], in test [8], in test [9], in [10], in test [11] and in [12] was “inactive” throughout. In addition, the Potency entry in test [20], in test [14], in [15], in test [19], in [16] and in [17] was “inactive” in each case. For the same molecule, the Potency result in test [18] is “inactive”.
For the molecule `CC1(C)[C@H]2CC[C@](C)(C2)[C@H]1O`, the Potency entry in test [1], in test [2], in [3], in test [4], in test [5] and in test [6] was “inactive” throughout. Also, the Potency entry in test [7], in test [8], in test [9], in test [10], in [11] and in [13] was “inactive” in each case. The Potency result in [20], in test [14], in test [15], in test [19], in [16] and in test [17] was “inactive” throughout.
